Data published in the supplement of paper PMC6555819.

Key:
Assay in all cases: PBM binding z-score (relative to random genomic background probes); higher = stronger binding; sequences stand for … in GC…GCGATTGACAGCGTAGAATGAAGG
[1] = test system: FXR:RXRa (NR concentration 270 nM, RXRa partner concentration 90 nM)
In short: (§1)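 Probes were double-stranded and carried 34-nt variable regions with direct-repeat seeds, single-nucleotide variants, half-site ablations and random human genomic background sequences, printed on custom Agilent 4×180K protein-binding microarrays. Arrays were incubated 1 h with ligand-free nuclear receptor dimers in PBS pH 7.4, 2% milk, 0.02% Triton X-100, 1 mM DTT, 0.2 mg/mL BSA and 0.4 mg/ml salmon testes DNA. Antibodies against each partner (one per run) detected binding, and scanned fluorescence was regression-normalized. Binding z-scores use the random background probes as reference.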

[2] = test system: LXRa:RXRa (NR concentration 270 nM, RXRa partner concentration 90 nM)
In short: as §1

[3] = test system: LXRa homodimer (NR concentration 270 nM)
In short: as §1

[4] = test system: LXRb:RXRa (NR concentration 270 nM, RXRa partner concentration 90 nM)
In short: as §1

[5] = test system: LXRb homodimer (NR concentration 270 nM)
In short: as §1

[6] = test system: PPARa:RXRa (NR concentration 270 nM, RXRa partner concentration 90 nM)
In short: as §1

[7] = test system: PPARg:RXRa (NR concentration 180 nM, RXRa partner concentration 90 nM)
In short: as §1

[8] = test system: PPARg:RXRa 270nM:90nM, anti-RXR (NR concentration 270 nM, RXRa partner concentration 90 nM)
In short: as §1

[9] = test system: PPARg:RXRa 30nM:10nM, anti-RXR (NR concentration 30 nM, RXRa partner concentration 10 nM)
In short: as §1

[10] = test system: PPARg:RXRa 90nM:30nM, anti-RXR (NR concentration 90 nM, RXRa partner concentration 30 nM)
In short: as §1

[11] = test system: PPARg:RXRa DBDmut IVT, anti-RXR (DBD mutation: RXRa K156A/R161A, NR concentration 270 nM, RXRa partner concentration 90 nM)
In short: as §1

[12] = test system: PPARg:RXRa IVT, anti-PPARg (NR concentration 270 nM, RXRa partner concentration 90 nM)
In short: as §1

[13] = test system: PPARg DBDmut:RXRa IVT, anti-PPARg (DBD mutation: PPARg1 K132A/R137A, NR concentration 270 nM, RXRa partner concentration 90 nM)
In short: as §1

[14] = test system: PPARg DBDmut IVT, anti-PPARg (DBD mutation: PPARg1 K132A/R137A, NR concentration 270 nM)
In short: as §1

[15] = test system: PPARg homodimer (NR concentration 180 nM)
In short: as §1

[16] = test system: PXR:RXRa (NR concentration 270 nM, RXRa partner concentration 90 nM)
In short: as §1

[17] = test system: PXR homodimer (NR concentration 270 nM)
In short: as §1

[18] = test system: RARa:RXR (NR concentration 270 nM, RXRa partner concentration 90 nM)
In short: as §1

[19] = test system: RARa homodimer (NR concentration 270 nM)
In short: as §1

[20] = test system: RARb:RXRa (NR concentration 270 nM, RXRa partner concentration 90 nM)
In short: as §1

Sequence	PBM binding z-score [1]	PBM binding z-score [2]	PBM binding z-score [3]	PBM binding z-score [4]	PBM binding z-score [5]	PBM binding z-score [6]	PBM binding z-score [7]	PBM binding z-score [8]	PBM binding z-score [9]	PBM binding z-score [10]	PBM binding z-score [11]	PBM binding z-score [12]	PBM binding z-score [13]	PBM binding z-score [14]	PBM binding z-score [15]	PBM binding z-score [16]	PBM binding z-score [17]	PBM binding z-score [18]	PBM binding z-score [19]	PBM binding z-score [20]
ATATGCAGGTTACATCCGGGTCATTCAGGCTATG	2.7	4.82	0.974	2.99	0.382	3.53	2.58	2.61	0.935	1.49	3.86	4.01	0.813	1.04	1.59	3.71	1.94	3.45	0.262	2.34
CGAACTAGGTCATTGAGAGGACAGTGAATAGTAA	3.94	2.78	0.422	1.87	-0.333	4.37	7.29	5.99	3.89	5.45	7.95	7.8	1.23	0.676	2.27	2.36	0.174	3.08	-0.238	3.74
TGAATGAGGTTAAAGATAAGGGAACGTGGCGTCG	2.65	2.28	0.104	1.5	0.393	3.54	2.88	3.98	1.97	3.5	2.35	2.62	1.71	0.597	0.427	1.37	0.106	2.09	-0.181	2.04
TCTTGTAGATCAATAGAGGTTAATAAAGTGCGCT	0.771	5.4	0.943	3.5	-0.00633	1.72	0.484	1.59	2.72	2.15	1.47	1.13	0.628	0.945	0.295	2.84	0.364	1.63	0.341	0.772
TCTTGTAGATAAAAGGTTAAGAAAGCCGAAGCCT	1.26	1.93	-0.0435	1.85	0.124	3.26	3.62	5.64	4.77	5.98	2.1	1.64	0.235	0.63	1.07	1.4	0.0184	1.84	0.655	1.91
TATACAGGGTCAAAGGCCATAGTACGAATGTCGA	7.3	6.15	2.85	5.09	2.38	6.27	9.09	7.76	6.42	8.54	2.29	5.22	3.81	1.65	2.99	4.83	0.657	6.64	1.1	4.56
ACATACAGGTGAGTGAAGGTAACTCAGCTGGACG	0.866	0.707	-0.217	-0.161	-0.321	1.21	1.28	0.814	0.519	0.883	2.31	2.03	0.417	0.188	0.393	0.304	-0.247	0.687	-0.0591	0.763
TCATATAGGTAAAGAGGTGAAAGTCCGTAAGTTA	1.74	1.63	0.378	1.56	-0.0509	3.46	4.38	4.63	4.83	5	4.95	5.26	1.1	0.188	1.78	1.23	0.825	1.76	1	1.65
GATACAGGGTCAGCTAGAGGCCAGAGTATGGAAA	4.81	2.75	-0.32	2.6	-0.659	4.53	3.81	3.35	0.742	2.06	1.03	2.29	0.139	0.0351	3.5	3.49	-0.262	4.85	0.574	4.22
TCTTGTAGATCAGCAGGTGAAGAAAGCTGGCCAA	0.169	-0.0408	-0.605	-0.0895	-0.698	0.51	-0.409	1.19	2.2	1.8	1.32	0.857	0.193	-0.252	-1.42	-0.182	-0.577	0.0618	-0.865	-0.138
TGATTGAGGTTAAAGATCAGGGAACGTGGCGTCG	3.41	2.42	0.0848	1.85	0.589	4.47	5.23	5.82	4.22	5.94	1.62	3.15	1.39	1.52	0.865	1.96	0.148	2.95	0.729	2.24
ATCTCTAGGTAACCAAGTACAGTGAATGCCGAAC	0.125	0.246	0.247	0.353	0.673	0.645	0.752	0.425	0.0273	0.341	3.29	3.07	1.88	1.42	0.713	0.0867	0.597	-0.0145	1.1	0.347
ATCTCAAGGTAAAGATAGTTCAGTGAATGCAAAT	0.707	5.22	0.562	1.38	0.331	0.546	0.372	0.508	0.448	0.296	0.21	0.461	0.586	1.27	0.584	2	1.05	0.797	0.976	1.16
CCCTACGGGTCACGAGGTTATAGCACGACGAGCG	6.43	4.68	0.337	4.01	-0.522	5.71	6.58	6.23	2.52	4.88	2.05	4.19	0.401	0.144	2.51	4.57	0.609	5.9	1.28	4.36
